Source: PubChem BioAssay
Values without a mark were called inactive. Where a call stands in place of a potency, no number is given. For some assays here: Potency and affinity values are given separately. Active and inactive are the calls of the source. Unless noted, the rule behind the calls is not given here.

Columns and labels:
[1] = antimalarial activity against Dd2 strain (AID 2302;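 active = growth inhibition above 50% at the single 2 µM test dose, taken to imply half-maximal potency below 2 µM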); conditions: P. falciparum Dd2 in RBCs, LDH growth readout, 72 h; at 2 µM; active compounds read high
[2] = human hepatoma cell viability loss – ATP luminescence, cytotoxicity control for P. falciparum antimalarial project, primary screen (AID 2303;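 active = inhibition above 50%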); conditions: HepG2 viability, 24-48 h, at 10 µM, active compounds read high
[3] = target: L-lactate dehydrogenase (Plasmodium falciparum (isolate CDC / Honduras)) (UniProt Q27743); test: PfLDH activity inhibition – cell lysate, 3D7 strain, counter-screen for P. falciparum growth inhibition project (AID 2304); conditions: P. falciparum 3D7 crude extract, LDH APAD/NBT absorbance; at 2 µM; active compounds read high
L-lactate dehydrogenase (Plasmodium falciparum (isolate CDC / Honduras)), sequence (Q27743 whole entry, looked up): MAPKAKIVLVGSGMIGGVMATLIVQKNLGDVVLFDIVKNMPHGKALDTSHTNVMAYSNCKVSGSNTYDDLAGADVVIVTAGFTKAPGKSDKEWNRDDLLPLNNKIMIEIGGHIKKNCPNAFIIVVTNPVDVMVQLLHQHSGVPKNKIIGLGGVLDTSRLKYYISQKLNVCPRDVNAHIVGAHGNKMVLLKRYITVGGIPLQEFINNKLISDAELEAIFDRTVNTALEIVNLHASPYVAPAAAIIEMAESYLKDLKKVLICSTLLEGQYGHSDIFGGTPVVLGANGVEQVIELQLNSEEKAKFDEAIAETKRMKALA

[4] = inhibition of 3D7 malaria parasite growth – strain 3D7 (AID 2306); conditions: P. falciparum 3D7 erythrocytic growth, LDH absorbance, 72 h; at 2 µM; active compounds read high
[5] = target: Calcium-dependent protein kinase 1 (Plasmodium falciparum (isolate 3D7)) (UniProt P62344); test: PfCDPK1 kinase inhibitors, biochemical, TCAMS library (AID 1159585; cut-off not given, nearly all actives have IC50 up to about 0.98 µM;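 note: inhibitors leave more ATP so luminescence rises with inhibition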); conditions: recombinant PfCDPK1, Kinase-Glo ATP depletion luminescence
Calcium-dependent protein kinase 1 (Plasmodium falciparum (isolate 3D7)), sequence (P62344 whole entry, looked up): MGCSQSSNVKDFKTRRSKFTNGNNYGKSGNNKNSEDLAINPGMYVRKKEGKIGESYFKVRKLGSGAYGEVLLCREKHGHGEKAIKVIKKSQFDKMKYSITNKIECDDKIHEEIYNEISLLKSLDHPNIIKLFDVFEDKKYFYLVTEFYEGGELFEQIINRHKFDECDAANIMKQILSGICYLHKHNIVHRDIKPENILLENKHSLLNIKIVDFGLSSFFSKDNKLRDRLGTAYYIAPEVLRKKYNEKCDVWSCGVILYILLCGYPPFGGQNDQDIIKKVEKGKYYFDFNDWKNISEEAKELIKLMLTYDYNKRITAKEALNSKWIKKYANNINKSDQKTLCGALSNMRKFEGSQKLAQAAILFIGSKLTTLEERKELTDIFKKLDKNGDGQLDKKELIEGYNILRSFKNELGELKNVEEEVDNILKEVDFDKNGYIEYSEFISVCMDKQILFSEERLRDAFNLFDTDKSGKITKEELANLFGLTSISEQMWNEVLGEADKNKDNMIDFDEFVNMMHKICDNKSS

[6] = target: Plasmodium falciparum protein kinase 6 (PK6, PF3D7_1337100) (UniProt Q8IDW1); test: PfPK6 kinase inhibitors, biochemical, TCAMS library (AID 1159586); conditions: recombinant PfPK6, Kinase-Glo ATP depletion luminescence
Plasmodium falciparum protein kinase 6 (PK6, PF3D7_1337100), sequence (Q8IDW1 1-305): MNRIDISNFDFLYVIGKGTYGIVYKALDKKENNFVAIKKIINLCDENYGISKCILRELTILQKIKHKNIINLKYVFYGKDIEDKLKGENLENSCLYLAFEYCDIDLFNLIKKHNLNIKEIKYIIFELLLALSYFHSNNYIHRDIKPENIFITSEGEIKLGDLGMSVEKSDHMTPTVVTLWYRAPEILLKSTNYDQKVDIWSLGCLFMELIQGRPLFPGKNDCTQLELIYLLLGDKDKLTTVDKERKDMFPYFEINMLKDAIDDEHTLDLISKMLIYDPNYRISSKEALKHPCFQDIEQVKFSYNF

[7] = target: Protein kinase 7 (PK7), Plasmodium falciparum 3D7 (PF3D7_0213400) (UniProt Q7YTF7); test: inhibition of Plasmodium PK7 catalytic activity – biochemical, TCAMS antimalarial set, Kinase-Glo luminescence (AID 1159587); conditions: recombinant PfPK7, Kinase-Glo ATP depletion luminescence
Protein kinase 7 (PK7), Plasmodium falciparum 3D7 (PF3D7_0213400), sequence (Q7YTF7 1-343): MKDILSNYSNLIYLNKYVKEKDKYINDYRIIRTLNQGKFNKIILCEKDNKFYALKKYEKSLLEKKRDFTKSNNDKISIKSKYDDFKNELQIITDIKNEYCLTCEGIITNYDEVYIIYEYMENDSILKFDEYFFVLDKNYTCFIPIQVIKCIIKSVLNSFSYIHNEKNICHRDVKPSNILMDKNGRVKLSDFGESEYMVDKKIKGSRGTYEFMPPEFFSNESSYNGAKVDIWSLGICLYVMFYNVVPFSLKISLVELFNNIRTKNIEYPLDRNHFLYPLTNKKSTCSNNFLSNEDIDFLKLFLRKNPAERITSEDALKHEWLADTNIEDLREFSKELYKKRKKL

[8] = target: Calcium-dependent protein kinase 4 (Plasmodium falciparum (isolate 3D7)) (UniProt Q8IBS5); test: PfCDPK4 kinase inhibitors, biochemical, TCAMS library (AID 1159588; cut-off not given, nearly all actives have IC50 up to about 0.91 µM); conditions: recombinant PfCDPK4, Kinase-Glo ATP depletion luminescence
Calcium-dependent protein kinase 4 (Plasmodium falciparum (isolate 3D7)), sequence (Q8IBS5 whole entry, looked up): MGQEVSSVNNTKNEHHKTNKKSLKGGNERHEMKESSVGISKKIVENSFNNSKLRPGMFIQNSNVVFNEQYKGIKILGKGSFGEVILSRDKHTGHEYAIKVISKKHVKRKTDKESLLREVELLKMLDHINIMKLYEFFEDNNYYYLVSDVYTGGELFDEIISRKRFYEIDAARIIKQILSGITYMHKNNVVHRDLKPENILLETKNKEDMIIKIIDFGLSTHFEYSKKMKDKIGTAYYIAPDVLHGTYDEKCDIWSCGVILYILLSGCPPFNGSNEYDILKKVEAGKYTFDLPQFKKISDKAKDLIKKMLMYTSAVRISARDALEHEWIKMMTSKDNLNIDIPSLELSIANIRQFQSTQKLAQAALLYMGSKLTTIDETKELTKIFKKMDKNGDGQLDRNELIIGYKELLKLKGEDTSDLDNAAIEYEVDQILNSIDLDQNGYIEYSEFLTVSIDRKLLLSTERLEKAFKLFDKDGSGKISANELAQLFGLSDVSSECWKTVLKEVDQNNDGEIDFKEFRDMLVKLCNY

SMILES | growth inhibition [1] | inhibition [2] | inhibition [3] | growth inhibition [4] | outcome [5] | outcome [6] | outcome [7] | outcome [8]
COc1cc2nc(N3CCC(CNC(=O)c4ccc(-c5ccc(C(=O)N(C)C)cc5)c(OCCO)c4)CC3)nc(N)c2cc1OC | 18% | 10% | -3% | 96% (active) | inactive | inactive | inactive | inactive
COC(=O)CCn1c(C2CCN(CC3CCC(NC(=O)/C=C/c4ccc(Cl)c(Cl)c4)CC3)CC2)nc2ccccc21 (stereo not given) | 10% | 14% | -2% | 94% (active) | inactive | inactive | inactive | inactive
COc1cc2ncnc(Nc3ccc(OCc4ccccc4Br)c(Cl)c3)c2cc1OC | 6% | 25% | -4% | 96% (active) | inactive | inactive | inactive | inactive
Cc1cc(N(C)C)nc(Nc2ccc(NC(=O)C(C)Oc3ccccc3)cc2)n1 (stereo not given) | 30% | 2% | -1% | 98% (active) | inactive | inactive | inactive | inactive
CC(C)Cn1cc(C2CCN(CCN3CCC(CNC(=O)c4ccc(-c5ccc(C(F)(F)F)cc5)cc4)CC3)CC2)c2ccccc21 | 87% (active) | 100% (active) | 0% | 101% (active) | inactive | inactive | inactive | inactive
Cc1cc(-c2nc3ccc(CN4CCN(C)CC4)cc3[nH]2)nn1Cc1cc(Cl)ccc1OCc1ccccc1 | 52% (active) | 3% | 1% | 100% (active) | inactive | inactive | inactive | inactive
CC1CN(c2cc(=O)n(Cc3cccc(NC(=O)Nc4ccc(-c5ccccc5)cc4)c3)cn2)CC(C)N1 (stereo not given) | 63% (active) | 2% | -2% | 101% (active) | inactive | inactive | inactive | inactive
O=C(Nc1ccc(Cl)c(Cl)c1)Nc1ccccc1N1CCNCC1 | 22% | 17% | 1% | 101% (active) | inactive | inactive | inactive | inactive
c1ccc2c(Nc3ccc(Cc4ccc(Nc5c6ccccc6nc6ccccc56)cc4)cc3)c3ccccc3nc2c1 | 101% (active) | 93% (active) | 7% | 101% (active) | inactive | inactive | inactive | inactive
COc1ccc(CN2CCC(NCc3ccc(C(F)(F)F)cc3)CC2)cc1 | -1% | 37% | 2% | 97% (active) | inactive | inactive | inactive | inactive
Cc1cccc2[nH]c(-c3ccc(-c4ccc(CN5CCN(CC6CCCN(C)C6)CC5)cc4)cc3)nc12 (stereo not given) | 99% (active) | 91% (active) | -7% | 101% (active) | inactive | inactive | inactive | inactive
COc1cc(NC(=O)Nc2ccc([N+](=O)[O-])cc2OC)c(OC)cc1Cl | 6% | 38% | 3% | 87% (active) | inactive | inactive | inactive | inactive
CCn1ccc2c(N3CCCC3=O)cc(C(=O)N[C@@H](Cc3ccccc3)[C@H](O)CNC3CCCCC3)cc21 | 98% (active) | 12% | 2% | 99% (active) | inactive | inactive | inactive | inactive
CCc1nc(N)nc(N)c1-c1ccc(F)cc1 | -3% | 52% (active) | -2% | 96% (active) | inactive | inactive | inactive | inactive
COc1cc(CCNc2nc(NCc3ccccc3-c3ccccc3)nc(N3CCC(N)CC3)n2)ccc1O | 70% (active) | 25% | -4% | 100% (active) | inactive | inactive | inactive | inactive
CCCc1cc(NC2CCN(C)CC2)nc(Nc2ccc(C)cc2)n1 | 20% | 25% | -1% | 101% (active) | inactive | inactive | inactive | inactive
Cc1cc(C)c(C)c(S(=O)(=O)N2CCCCC(c3ccc(F)c(F)c3)=N2)c1C | 60% (active) | 5% | -3% | 86% (active) | inactive | inactive | inactive | inactive
CCN(CC)CCN(Cc1ccc(-c2ccc(C(F)(F)F)cc2)cc1)C(=O)Cn1c(CCc2cccc(F)c2F)nc(=O)c2cc(F)c(F)cc21 | 56% (active) | 41% | -5% | 100% (active) | inactive | inactive | inactive | inactive
Cc1nc(N)nc(N)c1-c1cccc(Cl)c1 | -1% | 60% (active) | 2% | 88% (active) | inactive | inactive | inactive | inactive
CCN1CCN(CC(O)CNC(=O)Nc2ccc(Cl)cc2)CC1 (stereo not given) | 99% (active) | 29% | 3% | 100% (active) | inactive | inactive | inactive | inactive

SMILES | growth inhibition [1] | inhibition [2] | inhibition [3] | growth inhibition [4] | outcome [5] | outcome [6] | outcome [7] | outcome [8]
CN(C)CC(O)C(c1ccccc1)c1cccc(Br)c1 (stereo not given) | 9% | 22% | -8% | 98% (active) | inactive | inactive | inactive | inactive
Cc1ccc2cc(NCCCCCCCCON3C(N)=NC(N)=NC34CCCCC4)ccc2n1 | 80% (active) | 15% | 3% | 92% (active) | inactive | inactive | inactive | inactive
Cc1cc(Cl)c(S(=O)(=O)N2CCc3ccccc32)cc1OCC(=O)NC1CCCCC1 | 93% (active) | 28% | -3% | 101% (active) | inactive | inactive | inactive | inactive
N#Cc1ccc(C(=O)Nc2cccc(-c3ccc(CN4CCCC4)cc3)c2)cc1 | -2% | 13% | -2% | 99% (active) | inactive | inactive | inactive | inactive
CCCCc1ccc(Cc2cnc3nc(N)nc(N)c3c2C)cc1 | 5% | 64% (active) | 5% | 96% (active) | inactive | inactive | inactive | inactive
COc1ccc(Br)cc1C1[C@@H]2C(=O)N(c3ccc(Br)cc3)C(=O)[C@@H]2C2(C(=O)O)CC(OCc3ccccc3)CN12 (stereo not given in full) | 99% (active) | 16% | -2% | 104% (active) | inactive | inactive | inactive | inactive
Cc1cccc2[nH]c(-c3ccc(-c4cccc(CNCc5ccc(S(C)(=O)=O)cc5)c4)s3)nc12 | 91% (active) | 31% | -3% | 100% (active) | inactive | inactive | inactive | inactive
CN(C)Cc1ccc(O)c(-c2ccc(C(C)(C)C)cc2)n1 | 25% | -1% | -5% | 86% (active) | inactive | inactive | inactive | inactive
Cc1cc(N(C)C2CCN(CC3CCCCC3)C2)nc(Nc2ccc(Cl)cc2)n1 (stereo not given) | 35% | -3% | -5% | 98% (active) | inactive | inactive | inactive | inactive
O=C(C=Cc1ccc(Cl)c(Cl)c1)NC1CCN(CCc2ccccc2)CC1 | 13% | 6% | -8% | 97% (active) | inactive | inactive | inactive | inactive
O=C(/C=C/c1ccc(Br)cc1)NCCCCCN1CCC(c2c[nH]c3ccccc23)CC1 | 19% | 73% (active) | -2% | 99% (active) | inactive | inactive | inactive | inactive
Cc1cc(-c2ccc3c(c2)CCN(CCCOc2ccc4c(c2)CCN4C(=O)/C=C/c2ccccc2Cl)CC3)no1 | 50% (active) | 52% (active) | 1% | 88% (active) | inactive | inactive | inactive | inactive
CCN(CC)CC(O)c1cc(-c2ccc(C)cc2)nc2c(C)cc(C)cc12 (stereo not given) | 99% (active) | 3% | 1% | 100% (active) | inactive | inactive | inactive | inactive
O=C1C=Cc2ccccc2/C1=C/c1sc(=NCc2ccccc2)n(Cc2ccccc2)c1O | 98% (active) | 0% | -7% | 98% (active) | inactive | inactive | inactive | inactive
O=C(Nc1ccc(OC2CCN(Cc3ccccc3)C2)c(Cl)c1)c1cccs1 (stereo not given) | 96% (active) | 13% | -2% | 97% (active) | inactive | inactive | inactive | inactive
Fc1ccc2nc(-c3cccc(-c4cccc(CNCc5ccccc5)c4)c3)[nH]c2c1 | 52% (active) | 24% | -9% | 102% (active) | inactive | inactive | inactive | inactive
Nc1nc(N)c2cc(N(Cc3ccccc3)Cc3ccccc3)ccc2n1 | 88% (active) | 69% (active) | 3% | 99% (active) | inactive | inactive | inactive | inactive
O=C(CC1CCCCC1)NCC(NCCCNc1cc(=O)c2ccccc2[nH]1)c1cc(Br)cc(Br)c1 (stereo not given) | 52% (active) | 8% | 0% | 95% (active) | inactive | inactive | inactive | inactive
CCC(C)NS(=O)(=O)c1ccc2nc(Nc3ccc(C)c(Cl)c3)n(C(C)C(C)C)c2c1 (stereo not given) | 98% (active) | 22% | 1% | 98% (active) | inactive | inactive | inactive | inactive
CC1(C)N=C(NC(=O)Nc2ccc([N+](=O)[O-])cc2)N=C(N)N1OCc1cccc2ccccc12 | 21% | 35% | -3% | 97% (active) | inactive | inactive | inactive | inactive
